Measurements reported in PubChem BioAssay.
Unmarked numbers belong to inactive results. Activity calls are given as the source filed them.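 How the source made its calls: active means mean inhibition above 46.5%, the solvent-only control mean plus 3 SD; inactive means the rest.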

The molecules below were run against Nuclear receptor coactivator 2 (Homo sapiens) (UniProt Q15596) (assay: inhibition of GAL4-SRC2 driven luciferase expression – cell-based, luminescence, HEK293, triplicate, confirmation (AID 652008;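 further: 0% = DMSO-treated cells and 100% = Gossypol at 36 µM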)). Details: HEK293 GAL4-SRC2 luciferase reporter, at 8.9 µM, active compounds read high.
Sequence of Nuclear receptor coactivator 2 (Homo sapiens) (Q15596 whole entry, looked up, the tested form may be a part): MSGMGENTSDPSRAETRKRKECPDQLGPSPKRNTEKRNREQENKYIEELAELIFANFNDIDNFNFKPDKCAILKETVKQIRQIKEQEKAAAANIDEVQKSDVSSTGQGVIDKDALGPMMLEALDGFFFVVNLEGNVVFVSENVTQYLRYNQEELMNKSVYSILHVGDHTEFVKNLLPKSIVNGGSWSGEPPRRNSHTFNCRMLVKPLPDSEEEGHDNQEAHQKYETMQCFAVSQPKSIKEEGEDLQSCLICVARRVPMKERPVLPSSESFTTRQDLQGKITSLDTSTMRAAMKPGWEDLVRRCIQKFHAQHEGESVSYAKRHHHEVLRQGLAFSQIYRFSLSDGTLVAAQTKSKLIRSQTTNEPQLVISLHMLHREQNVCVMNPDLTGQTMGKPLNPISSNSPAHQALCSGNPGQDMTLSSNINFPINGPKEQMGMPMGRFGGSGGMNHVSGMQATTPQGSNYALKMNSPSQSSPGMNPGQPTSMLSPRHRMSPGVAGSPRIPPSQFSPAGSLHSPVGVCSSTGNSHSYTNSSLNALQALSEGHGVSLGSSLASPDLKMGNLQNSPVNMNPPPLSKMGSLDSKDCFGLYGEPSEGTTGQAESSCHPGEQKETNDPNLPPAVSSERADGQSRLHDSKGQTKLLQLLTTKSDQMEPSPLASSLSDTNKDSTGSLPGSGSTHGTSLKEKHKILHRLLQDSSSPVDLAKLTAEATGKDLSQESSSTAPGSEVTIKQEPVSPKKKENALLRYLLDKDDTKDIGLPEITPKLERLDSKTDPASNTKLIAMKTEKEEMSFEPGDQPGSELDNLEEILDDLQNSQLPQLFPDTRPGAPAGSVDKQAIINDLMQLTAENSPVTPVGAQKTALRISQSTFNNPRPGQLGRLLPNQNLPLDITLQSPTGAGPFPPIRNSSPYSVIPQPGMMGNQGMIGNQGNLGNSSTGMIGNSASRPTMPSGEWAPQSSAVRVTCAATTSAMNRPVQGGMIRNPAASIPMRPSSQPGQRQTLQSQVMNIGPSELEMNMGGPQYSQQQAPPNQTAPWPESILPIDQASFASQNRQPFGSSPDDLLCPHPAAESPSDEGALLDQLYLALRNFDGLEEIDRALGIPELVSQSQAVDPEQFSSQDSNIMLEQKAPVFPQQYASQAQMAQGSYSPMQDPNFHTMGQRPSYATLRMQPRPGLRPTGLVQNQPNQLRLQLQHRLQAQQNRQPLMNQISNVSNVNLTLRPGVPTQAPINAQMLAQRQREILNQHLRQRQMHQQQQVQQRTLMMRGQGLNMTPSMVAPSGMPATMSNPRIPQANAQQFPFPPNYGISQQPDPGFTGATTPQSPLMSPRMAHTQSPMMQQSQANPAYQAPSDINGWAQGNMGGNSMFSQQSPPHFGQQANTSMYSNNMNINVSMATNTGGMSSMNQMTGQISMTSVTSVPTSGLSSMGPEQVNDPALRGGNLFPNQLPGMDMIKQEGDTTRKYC

Compound | inhibition
CCOC(=O)c1c(NC(=O)/C=C/C(=O)O)sc(C)c1-c1ccc(C(C)(C)C)cc1 | 17.2%
O=c1[nH]c2ccc(Br)cc2c(=O)o1 | 34.9%
COCCN(C(=O)CC1C(=O)NCCN1Cc1ccc(-c2ccccc2)cc1)C(C)C (stereo not given) | -6.54%
O=C(CSc1nc(N2CCOCC2)nc(N2CCOCC2)n1)Nc1ccccc1F | 14.8%
Cc1nc2cc(-c3ccccc3)sc2c(=O)n1N | 45%
O=C(CCCN1C(=O)/C(=C/c2ccccc2)SC1=S)NCCCn1ccnc1 | 26.1%
Nc1ncc([N+](=O)[O-])c(Oc2ccccc2F)n1 | -16.8%
O=C(O)CCC(=O)Nc1cccc(-c2csc(-c3ccccc3)n2)c1 | 34.6%
Cc1nn(Cc2ccc(C(=O)NC(C)(C)C)o2)c(C)c1Br | 17.8%
COc1ccc(CNn2c(-c3cccs3)nc3ccccc3c2=O)cc1OC | 33.2%
O=C(CCc1nnc(-c2ccc(-c3ccccc3)cc2)o1)NCCc1ccccn1 | 54% (active)
CC1CCC(C(C)C)C(OCC(O)CN2CCCC(C)C2)C1 (stereo not given) | -16.1%
CCOc1ccccc1N1CCN(C(=O)c2cc(-c3cc(OC)ccc3OC)nc3ccccc23)CC1 | 14.4%
N/C(=N\OC(=O)c1ccc(Cl)cc1Cl)c1ccccn1 | -25.1%
O=C(NC(c1ccc(F)cc1)c1ccc2ccccc2n1)C1CCN(CCOc2ccc(F)cc2)CC1 (stereo not given) | -16.5%
CCOC(=O)C(=Cc1ccc(-n2cncn2)cc1)C(=O)OCC | 24.5%
Nc1nonc1C(=O)NCCNCc1cc(Br)ccc1OCc1ccc(F)cc1 | 1.86%
NC1=NC(=O)/C(=C\c2cccnc2)S1 | 35.6%
COc1ccc(-c2csc3ncnc(NCCO)c23)cc1 | 47.1% (active)
Cc1cc(C2=NNC(=NC3CC3)SC2)c(C)n1-c1ccccc1 | 96.4% (active)

Compound | inhibition
CCOc1cc(/C=C/C(=O)c2ccc3c(c2)OCCO3)ccc1OCC(=O)N(C)C | 16.2%
CCC/C(C#Cc1cc(OC)cc(OC)c1)=C1/c2ccccc2C(=O)N1c1ccccc1 | -4.64%
COc1ccc(-c2cc(C(=O)O)c(C)o2)cc1OC | -11.1%
CNc1ccc(N=Nc2cccc3ncccc23)cc1 | 14.4%
CC(=O)c1cccc(NC(=O)c2ccccc2N(C)S(=O)(=O)c2ccc(C)cc2)c1 | 0.15%
CN1CCN(/N=C/c2ccc(N(c3ccccc3)c3ccccc3)cc2)CC1 | 27.4%
CCCCCCCCN1C(=O)[C@H](CC(=O)NCCCC)C[C@@]2(C(=O)OCC)CCCC=C12 | -0.38%
Cc1c(NC(=O)COC(=O)C23CC4CC(CC(O)(C4)C2)C3)c(=O)n(-c2ccccc2)n1C | 3.79%
CCn1c(C2CCN(S(=O)(=O)c3ccc(OC)cc3)CC2)n[nH]c1=S | -16.9%
COCc1cc(N2CCN(C(=O)OC(C)(C)C)C[C@H]2C)ccc1N1CCS(=O)(=O)CC1 | 33.9%
CC(C)(C)n1nc(Cc2cccc3ccccc23)c2c(N)ncnc21 | 29.4%
CCOC(=O)C1CCN(S(=O)(=O)c2ccc(NC(=O)OC)cc2)CC1 | -1.21%
N#CCCN(C(=O)CCl)c1cccc(Cl)c1 | 62.8% (active)
COc1ccccc1/C=C1\SC(=S)N(CCC(=O)NCCCn2ccnc2)C1=O | 1.79%
Cc1ccc2c(c1)N(C(C)C(=O)NCc1ccc3c(c1)OCO3)C(=O)CO2 (stereo not given) | -19.4%
COc1ccc(C(=O)NCCNc2nc3cc(C)cc(C)c3cc2C#N)c(OC)c1 | 86.2% (active)
O=C(CCl)Nc1ccc(C(=O)NCC2COc3ccccc3O2)cc1 (stereo not given) | 39.9%
Cc1ccc(NC(=O)C2CCN(S(=O)(=O)c3ccc(N4CCCC4=O)cc3)CC2)cc1Cl | 46.4%
Cc1ccc(Cn2ccc(=O)c(OCc3c(Cl)cccc3Cl)c2C)cc1 | 13.3%
CCC(C(=O)NCc1ccc(F)cc1)n1nc(C)n2c(cc3occc32)c1=O (stereo not given) | -6.88%
